Measured values published in PubChem BioAssay (NCI).
Compounds without any hit were thinned out: in the full panel of roughly 83,000, 20% have a hit.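 Single-concentration screen, 48 h exposure, 96-well plates. Endpoint: percent growth. Below 10 = active.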 Unmarked numbers belong to inactive results. The source made the active and inactive calls.

Tests used:
Assay in all cases: NCI-60 one-dose screen, 48 h (100 = growth as untreated, 0 = no growth, -100 = all killed)
Conditions in all cases: 10 µM unless noted
[1] = test system: HT29 colon
[2] = test system: SNB-75 CNS
[3] = test system: SNB-19 CNS
[4] = test system: U251 CNS
[5] = test system: PC-3 prostate
[6] = test system: SK-MEL-5 melanoma
[7] = test system: UACC-62 melanoma
[8] = test system: LOX IMVI melanoma
[9] = test system: SK-MEL-28 melanoma
[10] = test system: SK-MEL-2 melanoma
[11] = test system: EKVX NSCLC
[12] = test system: SN12C renal
[13] = test system: UO-31 renal
[14] = test system: TK-10 renal
[15] = test system: ACHN renal
[16] = test system: CAKI-1 renal
[17] = test system: A498 renal
[18] = test system: CCRF-CEM leukemia
[19] = test system: MOLT-4 leukemia

Compound | growth [1] | growth [2] | growth [3] | growth [4] | growth [5] | growth [6] | growth [7] | growth [8] | growth [9] | growth [10] | growth [11] | growth [12] | growth [13] | growth [14] | growth [15] | growth [16] | growth [17] | growth [18] | growth [19]
O=C(/C=C/c1ccc(Br)cc1)c1ccc(-n2cc(CN3CCN(c4cc5c(cc4F)c(=O)c(C(=O)O)cn5C4CC4)CC3)nn2)cc1 | 91.7% | 93.6% | 86.9% | 71.2% | 82% | 91.1% | 83% | 50.4% | 107% | 97.2% | 90.7% | 44.9% | 65.7% | 91.4% | 93.7% | 64.4% | 57.4% | 56.3% | 67.7%
N=c1sc(Cc2cc(Cl)ccc2Cl)cn1CC(=O)c1ccccc1 | 16.1% | 5.16% (active) | 63.6% | 40.4% | 62.5% | 37.3% | 17.1% | 25.1% |  | 61.6% | 54.4% | 63% | 43.9% | 61.3% | 37.3% | 21.1% | 49% | 60% | 49.8%
O=C1C(Cl)=C(NCCN2CCOCC2)C(=O)c2ncccc21 | -27.6% (active) | 88.3% | 17.3% | 29.6% | 38.1% | -94.1% (active) | -51.2% (active) | -57.3% (active) | -84.3% (active) | -23.8% (active) | -78.9% (active) | -69.2% (active) | -75.7% (active) | 28.3% | -42.5% (active) | 88.5% | 74.2% | 5.23% (active) | 8.73% (active)
CC1=CCC[C@@H]2C1(C)CC[C@H](C)[C@@]2(C)CC1=CC(=O)C(SC(C)(C)C)=CC1=O (stereo partly drawn) | 77% | 77.4% | 94.5% | 85% | 56.1% |  | 67.1% |  | 94.2% | 97.3% | 70.7% | 86.8% | 66.2% | 98.8% | 77.5% | 78.4% | 88.6% | -23.5% (active) | 36%
CN1CCN(CCCOc2ccc3ncnc(Nc4ccc(Oc5cccc(F)c5)c(Cl)c4)c3c2)CC1 | -25.1% (active) | 52.1% | 34.8% | 8.27% (active) | 8.64% (active) | -96.3% (active) | -31.8% (active) | -91.6% (active) | -85.9% (active) | -8.81% (active) | 29.6% | 49.4% | 34.2% | 37% | -11.3% (active) | 5.24% (active) | 33.2% | -6.61% (active) | -3.25% (active)
N#Cc1c(N2CCOCC2)nc(=S)[nH]c1-c1ccccc1 | 86.1% | 15.1% | 84.8% | 78.5% | 47% | 63% | 43.6% | 80% |  | 41.8% | 56.8% | 73.7% | 76.9% | 57.6% | 73.9% | 61.4% | 13.7% | 62.3% | 73.6%
Nc1nc(C(=O)N/N=C/c2ccc(N3CCOCC3)cc2)nn1-c1ccc(S(N)(=O)=O)cc1 | 106% | 83% | 102% | 98.3% | 101% | 102% | 102% | 97.4% | 117% | 104% | 101% | 103% | 85.4% | 94.4% | 109% | 89.8% | 107% | 112% | 123%
CCN(CC)CCCC(C)Nc1ccc2cc(OC)ccc2n1 (stereo not drawn) | 106% | 89.8% | 106% | 97.9% | 95.4% | 107% | 108% |  | 108% | 116% | 91.4% | 104% | 91.3% | 106% | 107% | 101% | 84.5% | 107% | 116%
CC(C)c1ccc(-n2c(=S)[nH]c3sc4c(c3c2=O)CCC(=O)C4)cc1 | 109% | 41.6% |  | 11.8% | 7.63% (active) | 27.9% | 24.5% | 43.3% | 75.7% | 91.4% | 47% | 50.8% | 46.9% | 106% | 82% | 74.2% | 112% | 18.2% | 75.7%
C=CC(=O)N1CCN(c2ccc3cccc(NC(=O)c4cnc(C)cn4)c3n2)CC1 | 51.3% | 15.4% | 62.4% | 32.1% | 43.5% | 61.4% | 26.9% | 33.4% | 68% | 29.7% | 66.6% | 9.63% (active) | 0.645% (active) | 23.2% | 5.43% (active) | 4.05% (active) | -12.7% (active) | 32.1% | 35.7%
CCOC(=O)c1c(-c2ccccc2)n2c(=O)cc(C)c3c(O)c(O)cc1c32 | 70.9% | 63.6% | 65.6% | 48.8% | 41.7% | 41.9% | 69.4% | 43% | 76% | 83.8% | 86.6% | 68.7% | 51.1% | 89.2% | 47% | 52% | 88.6% | 17.1% | 36.1%
O=C(O)c1cn(C2CC2)c2cc(N3CCN(C(=O)N/N=C/c4ccccc4)CC3)c(F)cc2c1=O | 96.9% | 98.9% | 94.7% | 101% | 96% | 94.9% |  | 80.7% | 108% | 98.7% | 101% | 112% | 74% | 96.5% | 101% | 93.3% | 109% | 96.9% | 85.4%
CCN(CC)CCOc1ccc(Nc2ncc3cc(-c4ccc(O)cc4)c(=O)n(C)c3n2)cc1 | 14.8% | 27.7% | 62.4% | 53.9% | -49.3% (active) | 92.9% | 93.3% | -11.7% (active) | 55.7% | 97.7% | 74% | 39.9% | 10.5% | 81.2% | 26% | 26.4% | 69.4% | -8.41% (active) | 5.99% (active)
C/C(=N\O)C(=O)NCCCCCC(=O)Nc1ccccc1 | 104% | 88.2% |  | 98.6% | 104% | 91.7% | 94.3% | 89.7% | 114% | 110% | 98.2% | 98.5% | 90.3% | 89.6% | 109% |  | 90.2% | 101% | 101%
Cn1c(=O)c2c(c3ccccc31)OC(N)=C(C#N)C21C(=O)c2ccccc2C1=O | 102% | 76.8% | 88.2% | 101% | 80.8% | 94.9% | 89.8% | 97.5% | 104% | 107% | 86% | 90.1% | 61.4% |  | 97% | 84.2% | 82.8% | 103% | 112%
CN(C)Cc1ccc(C(=O)Nc2ccc3ncnc(Nc4ccc(Oc5cccc(F)c5)c(Cl)c4)c3c2)cc1 | -35.4% (active) | 18.5% | -3.27% (active) | -28.1% (active) | 3.54% (active) |  | -20.1% (active) | -96.2% (active) | -89.1% (active) | -27.1% (active) | 35.5% | 11.4% | 16% | 1.66% (active) | -85.8% (active) | -42.2% (active) | 19.2% | -0.132% (active) | -13.2% (active)
